# Compound activity from PubChem BioAssay.
# FBW7 act: human FBW7 E3 ligase activation, primary screen; AlphaScreen FBW7–phospho-cyclin E peptide binding, activator screen; normalized activity (activation), % at 26.1 µM; actives 0.13% (n = 650,000); in the data active = normalized activity above about 1.9%;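 note: purified mutant Fbw7 with reduced substrate affinity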
# MITF inh: inhibitors of human MITF | AlphaScreen MITF homodimerization, bead proximity signal | actives 0.91% (n = 650,000) | inhibition, % at 2.6 µM | O75030 | AID 1259374; in the data active = inhibition above about 50%
# Target sequence (O75030 whole entry, looked up): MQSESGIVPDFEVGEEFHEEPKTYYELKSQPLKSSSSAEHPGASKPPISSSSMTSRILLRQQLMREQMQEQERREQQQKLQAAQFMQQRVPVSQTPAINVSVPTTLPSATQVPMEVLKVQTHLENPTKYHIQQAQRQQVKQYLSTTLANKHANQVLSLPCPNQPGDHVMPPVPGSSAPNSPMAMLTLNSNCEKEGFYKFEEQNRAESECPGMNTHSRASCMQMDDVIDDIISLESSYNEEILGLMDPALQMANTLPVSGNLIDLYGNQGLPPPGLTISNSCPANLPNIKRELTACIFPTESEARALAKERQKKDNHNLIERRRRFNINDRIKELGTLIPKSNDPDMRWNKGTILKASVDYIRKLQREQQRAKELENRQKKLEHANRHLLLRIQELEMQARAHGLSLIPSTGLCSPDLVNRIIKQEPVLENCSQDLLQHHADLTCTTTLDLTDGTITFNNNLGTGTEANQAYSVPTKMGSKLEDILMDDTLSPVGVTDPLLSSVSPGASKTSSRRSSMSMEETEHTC
# TEAD-YAP block: TEAD-YAP interaction inhibition. inhibition, % at 9.12 µM. AID 1259422. actives 1.4% (n = 640,000). HEK-TIYL cells, TEAD-Gal4/YAP UAS-luciferase luminescence; in the data active = inhibition above about 32%
# GPR151 activ: human GPR151 activation | activation, % at 11.2 µM | Q8TDV0 | PathHunter beta-arrestin GPR151 cells, luminescence | actives 1% (n = 650,000); in the data active = activation above about 4.9%
# Numbers stand for hits; 0 = inactive. Most compounds without a hit are left out; they make up all but 3.4% or so of the library.
SMILES,FBW7 act,MITF inh,TEAD-YAP block,GPR151 activ
CCc1ccc(N2C(=O)C(Cl)=C(Nc3cccc(OC)c3)C2=O)cc1,0,0,54,0
O=C(O)Cc1ccc(NC(=O)CSc2ccccc2)cc1,0,0,0,0
CCN(CC)c1nc(Nc2ccc3c(c2)OCO3)nc(Nc2ccncn2)n1,4.0,0,0,0
C=CCN1C(=O)C(=O)/C(=C(\O)c2ccc(C)cc2)C1c1cccc(F)c1 (configuration not stated),0,0,0,0
C#CCOC(=O)CCCC(=O)Nc1ccc([N+](=O)[O-])cc1Cl,0,0,0,0
COc1ccc(C/C(N)=N/OC(=O)Cc2ccccc2)cc1,0,0,0,0
CC(C)/C=C1/CCCc2c1[nH]c1ccccc1c2=O,0,0,42,0
CC1=NN(c2ccc(C)cc2)C(=O)/C1=C\N(C)C,0,0,0,0
CC1=C(C(=O)OC(C)C)C(c2cccs2)C2=C(CC(c3cccs3)CC2=O)N1 (configuration not stated),0,0,37,0
COc1ccc2c(c1)C(C)=CC(C)(C)N2C(=O)CCl,0,0,35,0
Cc1ccc2[nH]c(=O)c(CCC(=O)O)c(C)c2c1,0,0,0,0
CC(=O)Nc1ccc(Nc2nc(-c3ccc(C(=O)N4CCN(C)CC4)cc3)nc3nc[nH]c23)cc1,0,0,0,0
COc1ccc(C(=O)c2coc3ccc(C)cc3c2=O)cc1,0,0,0,0
N#CC(C#N)=NNc1ccc(O)c(C(=O)O)c1,0,79,0,0
CSc1sccc1/C=N/Nc1ccc([N+](=O)[O-])cc1,2.1,0,0,0
O=C1c2ccccc2C(=O)c2c1ccc(C(=O)OCC(=O)N1CCOCC1)c2[N+](=O)[O-],0,58,0,0
Cc1ccc(OCC(=O)N2CCN(C(=O)COc3ccc4ccccc4c3)CC2)cc1,0,0,0,0
CCCCN(CC)C(=O)Cc1nc(-c2ccc(OC)cc2)no1,0,0,0,0
CCCCC(=O)N/N=C(\C)CC(=O)Nc1cccc(OC)c1,0,0,44,0
COc1cc(Nc2cc(C)nc(Nc3cc(OC)c(OC)c(OC)c3)n2)cc(OC)c1OC,0,0,0,0
COC(=O)CN1C(=O)S/C(=C/c2ccc(-c3ccc([N+](=O)[O-])cc3OC)o2)C1=O,0,0,0,0
Cc1cnc(Nc2cnccn2)nc1NCCc1ccc(O)cc1,0,0,35.7,0
COc1cccc(C(=O)Oc2ccc(/C=C3/C(=N)N4OC(C)=CC4=NC3=O)cc2)c1,0,0,0,0
COc1ccccc1C(=O)N1CCN(C(=O)c2cccnc2)CC1,0,0,0,0
CCOc1ccccc1-c1cc(C(=O)N/N=C(\C)c2cccs2)[nH]n1,0,0,49,0
SMILES,FBW7 act,MITF inh,TEAD-YAP block,GPR151 activ
O=S(=O)(Nc1ccc(-c2nnc3n2CCCCC3)cc1)c1cccs1,0,0,0,0
O=C1NC(=S)N(c2ccccc2)C(=O)/C1=C\c1ccc([N+](=O)[O-])o1,0,80.1,0,0
COC(=O)C(C)N1C(=O)S/C(=C/c2cc(C)n(-c3ccccn3)c2C)C1=O (configuration not stated),0,0,42.6,0
O=C(Nc1cnn(-c2ccc(C(=O)NC3CCc4ccccc43)cc2)c1)c1ccoc1 (configuration not stated),0,0,56.4,0
Cn1c(=O)c(=O)n(C)c2cc(S(=O)(=O)CCC(=O)N3CCCC3)ccc21,0,0,0,0
COc1ccc(NC(=O)c2cc(-c3cccc(O)c3)on2)cc1,0,0,0,0
Oc1ccc(CCNc2nc(Nc3ccc(C(F)(F)F)cc3)nc3c2ncn3-c2ccsc2)cc1,0,0,0,0
COc1ccc(OC)c(C2CC(=O)c3c([nH]c(C(=O)OCCOC(C)C)c3C)C2)c1 (configuration not stated),0,0,45,0
N#CC1=C2SCC(O)(c3ccc(F)cc3)N2C(=O)CC1c1cccc(F)c1 (configuration not stated),0,0,54,0
COc1ccccc1/C=C/C(=O)NCC(=O)N1CCC(N(C)C2CCCCC2)CC1,0,0,0,0
COc1cc2c(-c3ccccc3Cl)nc3c(c(C)nn3-c3ccccc3)c2cc1OC,0,0,40.1,0
COc1cccc(NC(=O)CSc2nc3ccsc3c(=O)n2Cc2ccccc2F)c1,0,0,0,0
CCn1c(SCC(=O)Nc2cc(OC)ccc2OC)nc2c(c1=O)SC(C)C2 (configuration not stated),0,0,0,0
O=C(Nc1cccc(F)c1)C(=O)N1CCCCC1,0,0,0,0
Fc1cc(-c2ccnc(Nc3ccc(-n4cnc(N5CCOCC5)n4)cc3)n2)cc(N2CCOCC2)c1,0,0,57.1,0
Oc1ccc(Nc2nccn3c(-c4ccsc4)cnc23)cc1,0,0,37,0
CC1(C)CC(=O)N(CC(=O)O)c2ccccc2S1(=O)=O,0,0,0,0
COc1ccccc1NC(=O)N1CCC2(CC1)OCCc1c2[nH]c2ccccc12,0,0,0,0
CCOc1ccccc1C1CC(=O)NC2=C1C(=O)CCC2 (configuration not stated),0,0,40,0
NCCOc1cc(-c2cn[nH]c2)ccc1NC(=O)C1COc2ccccc2C1 (configuration not stated),0,0,41,0
COc1cccc2c(SCC(=O)Nc3ccc4c(c3)OCO4)nccc12,0,0,48.3,0
COc1cc(-c2nc(C=Nc3cccc(Cl)c3C)c(O)o2)cc(OC)c1OC,0,0,0,0
CC(=O)Nc1ccc(Nc2nc(N3CCC(N4CCOCC4)CC3)nc3c2ncn3-c2ccsc2)cc1,0,0,46,0
COC(=O)c1c(N)sc(C(=O)Nc2ccc(C)cc2C)c1C,0,0,75.7,0
NC(=O)c1cc(-c2ccccn2)nc2ccc(Br)cc12,0,0,0,0
SMILES,FBW7 act,MITF inh,TEAD-YAP block,GPR151 activ
COc1cc(Nc2nc(Nc3ccccn3)nc3c2ncn3-c2ccsc2)cc(OC)c1OC,0,0,0,0
CSc1nc(Nc2ccnc(Nc3ccc(N4CCOCC4)cc3)c2)c(C(N)=O)s1,0,0,41,0
O=C(N/N=C/c1cccc2ccccc12)c1ccncc1,0,0,0,0
N#Cc1ccc(NC(=O)NCCc2c[nH]c3ccccc23)cc1,0,0,0,0
CCOc1ccc(NC(=O)N2CCC(CN3CCCCCC3)CC2)cc1,0,0,0,0
Cc1cc(C)cc(C(=O)N2CC(=O)Nc3ccc(Cl)cc3C2c2ccccc2)c1 (configuration not stated),0,0,0,0
COc1ccccc1/C=C/c1nn2c(-c3ccccc3OC)nnc2s1,0,0,54,0
